From PubChem BioAssay
A selection: hits, their analogues and other compounds. The true share with any hit is near 11%.
HEK cytotox = Cytotoxic Profiling in HEK 293 Cell Line of Diverse Libraries Using Quantitative High-Throughput Screening; HEK 293 viability, ATP luminescence (CellTiter-Glo), 48-72 h; Potency, µM (top dose mostly 115 µM), without a hit: top-dose activity change, negative = cytotoxicity, hits mostly inhibitors; 6.6% of 94,000 active; AID 1345083, 2018; also: nearly all actives have a fitted effect of over 60% in size
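Cells seeded first (HEK 293, 250 cells/well), then compound added by pintool. Incubation ran 48 or 72 hr at 37 degree Celsius. CellTiter-Glo was added and luminescence imaged after 10 min at room temperature.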
hNpr1 antagonist = Natriuretic polypeptide receptor (hNpr1) antagonism - Primary qHTS; AID 1347048, 2019; Atrial natriuretic peptide receptor 1 (Homo sapiens), P16066; HEK293 hNpr1 GloSensor cGMP, ANP-stimulated luminescence; 1.6% of 76,000 active; Potency, µM (series often up to 46.3 µM), inactives show at the highest dose activity change, negative = inhibition, actives largely listed as inhibitors; calls by dose curve; also: nearly all actives have a fitted effect of over 60% in size
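HEK293 cells stably expressing human Npr1 and cGMP GloSensor pGS-40F, loaded 2 h with 2% GloSensor reagent, given compound 30 min at room temperature. Luminescence read before and 20 min after 0.1 nM hNppA.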
NIH3T3 tox = Cytotoxic Profiling in NIH 3T3 Cell Line of Diverse Libraries Using Quantitative High-Throughput Screening. 4.3% of 94,000 active. Potency, µM (doses to about 96.7 µM), for inactives: at the top dose activity change, negative = cytotoxicity, usual class: inhibitors. AID 1345082, 2018. NIH 3T3 viability, CellTiter-Glo ATP luminescence, 48-72 h; also: nearly all actives have a fitted effect of over 55% in size
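Luminescent ATP readout (CellTiter-Glo, 10 min RT) after 48 or 72 hr compound exposure of NIH 3T3 cells seeded at 400 cells/well in 1536-well format; quantitative HTS.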
FLuc inh = Firefly luciferase inhibition profiling of diverse chemical library using quantitative high-throughput screening. Luciferin 4-monooxygenase (Photinus pyralis), P08659. purified P. pyralis luciferase, luminescence, biochemical. Potency, µM (highest dose often 115 µM), actives largely listed as inhibitors. 2.5% of 76,000 active. AID 1347043, 2019; also: nearly all actives have a fitted effect of over 65% in size
Target sequence (P08659 whole entry, looked up): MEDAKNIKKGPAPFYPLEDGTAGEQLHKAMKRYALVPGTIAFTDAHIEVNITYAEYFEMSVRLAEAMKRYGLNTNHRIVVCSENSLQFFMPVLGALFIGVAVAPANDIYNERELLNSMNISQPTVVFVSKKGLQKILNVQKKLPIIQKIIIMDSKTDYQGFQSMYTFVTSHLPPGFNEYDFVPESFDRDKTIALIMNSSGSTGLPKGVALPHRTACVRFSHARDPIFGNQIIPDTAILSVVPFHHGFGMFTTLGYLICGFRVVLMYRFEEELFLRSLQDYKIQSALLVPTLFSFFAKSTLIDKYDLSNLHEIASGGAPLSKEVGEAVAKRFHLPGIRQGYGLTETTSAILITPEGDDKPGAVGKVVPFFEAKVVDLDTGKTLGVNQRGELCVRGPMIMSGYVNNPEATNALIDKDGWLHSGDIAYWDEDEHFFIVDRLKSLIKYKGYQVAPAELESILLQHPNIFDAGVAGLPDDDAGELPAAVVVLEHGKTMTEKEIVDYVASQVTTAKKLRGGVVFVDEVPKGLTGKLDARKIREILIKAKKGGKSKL
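Purified P. pyralis luciferase (10nM final) in 50mM Tris acetate pH 7.5, 10mM Mg acetate, 0.01% Tween-20, 0.05% BSA with 10uM D-luciferin and 10uM ATP. Compounds titrated qHTS. Luminescence imaged on CCD.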
An asterisk follows results filed as active; [ ] = dose if it differs, or a comment. Unless noted, calls follow the shape of the dose curve; as a rule, active = well fitted curve in the direction sought with a large enough effect; inconclusive = small, poorly fitted or top-dose-only effect, or another doubt; inactive = no such curve, though single readings can be large; an effect the other way counts as inactive or inconclusive. % is scaled to controls: 0 for no effect and ±100 for the full control effect; potency is read from the fitted curve at half-maximal effect.

Results for COc1ccc(-c2cc(-c3cn[nH]c3)c3cncn3c2)cn1 ?
HEK cytotox: inconclusive; hNpr1 antagonist: -3%[70.6 µM]; NIH3T3 tox: inconclusive; FLuc inh: inactive

How did OC1(c2ccc(F)cc2)CCN(c2nccc(-c3ccccn3)n2)CC1 do in these assays?
HEK cytotox: inconclusive; hNpr1 antagonist: -5%; NIH3T3 tox: -23%; FLuc inh: inactive

Results for COc1ccc(OCC2(C)COc3ccc(C(=O)NCc4ccc(F)cc4)cc3N2)cc1 (stereo not given) ?
HEK cytotox: 28µM*; hNpr1 antagonist: -30%[70.6 µM]; NIH3T3 tox: 28µM*; FLuc inh: inactive

How did O=C(NCc1c[nH]c2ncccc12)c1cccc(Br)c1 do in these assays?
HEK cytotox: inconclusive; hNpr1 antagonist: 3%[70.6 µM]; NIH3T3 tox: -28%[138 µM]; FLuc inh: inactive

How did O=C(NC1CCCN(c2cc(-c3ccc(Cl)cc3)[nH]n2)C1)c1ccccn1 (stereo not given) do in these assays?
HEK cytotox: 45µM*; hNpr1 antagonist: -2%; NIH3T3 tox: inconclusive; FLuc inh: 40µM*

Results for O=C(c1ccc(Cl)cc1)N1CCc2sc(C(=O)N3CCOCC3)cc2C1 ?
HEK cytotox: inconclusive; hNpr1 antagonist: 0%; NIH3T3 tox: inconclusive; FLuc inh: inactive

How did Cc1noc(C)c1-c1cc2c(cc(C)n2CCN(C)C)c(-c2cccc(O)c2)n1 do in these assays?
HEK cytotox: 56µM*; hNpr1 antagonist: -12%[70.6 µM]; NIH3T3 tox: inconclusive; FLuc inh: inactive

How did CCCCn1c(=O)c(C(=O)NCCc2ccccc2F)nc2cccnc21 do in these assays?
HEK cytotox: -7%; NIH3T3 tox: -26%

Results for Cc1ccccc1Nc1cnc2ccc(-c3cccc(CO)c3)nn12 ?
HEK cytotox: 79µM*; hNpr1 antagonist: -3%[70.6 µM]; NIH3T3 tox: inconclusive; FLuc inh: inactive

How did CC(C)NC[C@H]1O[C@@H](CO)[C@@H](O)[C@H]1N1CCN(c2ccccn2)CC1 do in these assays?
HEK cytotox: inactive; hNpr1 antagonist: 7%; NIH3T3 tox: 3%; FLuc inh: inactive

How did COCCNc1ncnc2c1CN(C1CCNCC1)C(=O)CN2C do in these assays?
HEK cytotox: -12%; NIH3T3 tox: -13%

How did CC(C)c1nc2c(c(-c3ccc(Cl)cc3)n1)CN(C(=O)C(C)(C)C)CC2 do in these assays?
HEK cytotox: 40µM*; NIH3T3 tox: inconclusive

Results for CNC(=O)[C@@H]1[C@@H](OC(N)=O)C(=O)N(C)C12CCN(C(=O)c1ccccc1OC(F)(F)F)CC2 ?
HEK cytotox: -25%; NIH3T3 tox: inconclusive

Results for Cc1ccc(-n2c(C3CCN(C(=O)Cc4ccccc4Cl)CC3)n[nH]c2=O)cc1 ?
HEK cytotox: -1%; hNpr1 antagonist: -2%; NIH3T3 tox: inconclusive; FLuc inh: inactive

Results for CCc1cc(N2CCC(NCCc3cccc(Cl)c3)CC2)nc(C)n1 ?
HEK cytotox: inconclusive; hNpr1 antagonist: -3%; NIH3T3 tox: 40µM*; FLuc inh: inactive

What do the screens show for `O=[S+]([O-])(Nc1cc(-c2ccccn2)nn1-c1ccccc1)c1ccccc1`?
HEK cytotox: -33%; NIH3T3 tox: inconclusive

How did O=C(NC1CC1)c1nc2cccnc2n(Cc2ccccc2)c1=O do in these assays?
HEK cytotox: -14%[172 µM]; NIH3T3 tox: -25%[138 µM]

What do the screens show for `Cc1nn(-c2ccc(C(F)(F)F)cc2)c(C)c1[C@@H]1C=C[C@@H](NC(=O)CCC(=O)O)C1`?
HEK cytotox: inconclusive; hNpr1 antagonist: 0%[70.6 µM]; NIH3T3 tox: inconclusive; FLuc inh: inconclusive

How did O=C(NCc1ccccn1)c1csc(N2CCN(c3ccccc3)CC2)n1 do in these assays?
HEK cytotox: 40µM*; hNpr1 antagonist: -20%; NIH3T3 tox: inconclusive; FLuc inh: inactive

Results for Cn1ncc2c(C(=O)CCc3ccc(F)cc3)cc(-c3ccc(Cl)cc3Cl)nc21 ?
HEK cytotox: 35µM*; NIH3T3 tox: 32µM*

What do the screens show for `NCCCC(=O)N1CCC2(CC1)CC(NC(=O)CN)c1ccccc12` (stereo not given)?
HEK cytotox: -12%; NIH3T3 tox: -18%

How did CC(C)(Oc1nn(CC2CCOCC2)c2ccccc12)C(=O)NCCc1ccccc1 do in these assays?
HEK cytotox: 100µM*; hNpr1 antagonist: -10%[70.6 µM]; NIH3T3 tox: inconclusive; FLuc inh: inactive

Results for O=C(NC1CCCCC1)N1Cc2[nH]cnc2C[C@H]1c1nc(-c2ccc3ccccc3c2)no1 ?
HEK cytotox: -5%; hNpr1 antagonist: 0%; NIH3T3 tox: 1%; FLuc inh: 25µM*

Results for CCN(CC)C(=O)CCc1c(C)nn(-c2ccccc2)c1Oc1ccccc1 ?
HEK cytotox: inconclusive; hNpr1 antagonist: -23%; NIH3T3 tox: inconclusive; FLuc inh: inactive

Results for CN(C)[C@@H]1CN(Cc2ccc(F)c(F)c2)CC[C@@H]1CO ?
HEK cytotox: -8%; NIH3T3 tox: -8%

What do the screens show for `Cn1ncc2c(C(=O)NCc3ccccc3F)cc(-c3ccccc3C(F)(F)F)nc21`?
HEK cytotox: 40µM*; NIH3T3 tox: inconclusive

Results for Cc1ccc(C(=O)Nc2ccc3c(N4CCOCC4)ncnc3c2)cc1C ?
HEK cytotox: inconclusive; hNpr1 antagonist: -15%; NIH3T3 tox: inconclusive; FLuc inh: inconclusive

Results for COc1ccc([S+](=O)([O-])c2nnn3c2nc(N2CCC(F)CC2)c2ccccc23)cc1 ?
HEK cytotox: -4%; NIH3T3 tox: -26%

How did COCCN1CCCN(C(=O)c2cccc(Cl)c2)c2ccccc21 do in these assays?
HEK cytotox: 45µM*; hNpr1 antagonist: -5%; NIH3T3 tox: inconclusive; FLuc inh: inactive

Results for O=C(Nc1cccc(C(F)(F)F)c1)N[C@H]1CO[C@H]2[C@@H]1OC[C@@H]2n1nnnc1-c1ccc2c(c1)OCO2 ?
HEK cytotox: 40µM*; hNpr1 antagonist: inconclusive; NIH3T3 tox: 32µM*; FLuc inh: inactive

Results for O=C1NC(=NC2CCCC2)C2(CCCN(CC3CCCCC3)C2)N1c1cc(F)cc(F)c1 (stereo not given) ?
HEK cytotox: 35µM*; NIH3T3 tox: 28µM*
